# According to PubChem BioAssay (NCATS):
# Records with an inconclusive call do not appear. The source made the active and inactive calls. Calls follow the shape of the full dose curve.
# Assay: Primary qHTS for inhibitors of MERS-S pseudo-typed particle cell entry (AID 1479149); also: nearly all actives have a fitted effect of over 60% in size
# Conditions: MERS-S pseudotyped particle entry, luciferase; series mostly up to 57.1 µM; activity change, negative = inhibition: at the top concentration
# % is scaled to controls: 0 for no effect and ±100 for the full control effect.
SMILES,outcome,"activity change, negative = inhibition"
O=C1c2cccc(O)c2C(=O)c2c(O)cccc21,inactive,–
CN1CCCN=C1/C=C/c1cccs1,inactive,–
Cc1ccc(C(=O)Oc2ccc(C(O)CNC(C)(C)C)cc2OC(=O)c2ccc(C)cc2)cc1 (stereo not drawn),–,-20.8% (inactive)
CC(C)c1cc2c(cc1S(=O)(=O)O)[C@@]1(C)CCC[C@@](C)(C(=O)O)[C@@H]1CC2,inactive,–
Oc1ccc(CCNCCCCCCNCCc2ccccc2)cc1O,inactive,–
O=C(O)c1cn(-c2ccc(F)cc2)c2cc(N3CCNCC3)c(F)cc2c1=O,inactive [at 26.4 µM],–
N[C@H](Cc1c[nH]c2ccccc12)C(=O)O,inactive,–
CCCSS/C(CCO)=C(\C)N(C=O)Cc1cnc(C)nc1N,inactive,–
CCOC(=O)OC(C)OC(=O)[C@@H]1N2C(=O)[C@@H](NC(=O)[C@H](N)c3ccccc3)[C@H]2SC1(C)C (stereo partly drawn),–,7.7% (inactive)
C=Cc1c(C)c2cc3[nH]c(cc4nc(cc5nc(cc1[nH]2)C(C)=C5CCC(=O)O)C(CCC(=O)O)=C4C)c(C)c3C=C,–,1.69% (inactive)
CCOc1ccc(NC(C)=O)cc1,inactive,–
CCCCCC1Nc2cc(C(F)(F)F)c(S(N)(=O)=O)cc2S(=O)(=O)N1 (stereo not drawn),inactive,–
O=C(O)COC(=O)Cc1ccccc1Nc1c(Cl)cccc1Cl,inactive,–
CCCCN(CCN(CCCC)C(=O)N1CCOCC1)C(=O)N1CCOCC1,–,3.92% (inactive)
CCNC(=O)NCCCOc1cccc(CN2CCCCC2)c1,inactive,–
Oc1ccc(C(O)CNCCCCCCNCC(O)c2ccc(O)c(O)c2)cc1O (stereo not drawn),–,1.62% (inactive)
CCOC(=O)n1ccn(C)c1=S,inactive,–
CCN1CCN(c2cc(-c3ccc(F)cc3)c3c(n2)CCCCCC3)CC1,–,-14.1% [at 26.4 µM] (inactive)
